In PMC7862700, “An all-to-all approach to the identification of sequence-specific readers for epigenetic DNA modifications on cytosine”:

Legend:
Test in all cases: DAPPL (digital affinity profiling via proximity ligation, sequencing); 10 mM Tris-HCl pH 7.5, 50 mM NaCl, 1 mM DTT, 4% glycerol, room temperature, 30 min; GST-TFs on glutathione beads, 16-mer random dsDNA library, 0.1% formaldehyde crosslink after washing; high values mean tight binding
Conditions in all cases: protein: recombinant; tags: N-terminal GST; dsDNA, one strand shown
[1] = biological target: T1, FLI1 (Homo sapiens, UniProt Q01543 1-452)
T1 sequence: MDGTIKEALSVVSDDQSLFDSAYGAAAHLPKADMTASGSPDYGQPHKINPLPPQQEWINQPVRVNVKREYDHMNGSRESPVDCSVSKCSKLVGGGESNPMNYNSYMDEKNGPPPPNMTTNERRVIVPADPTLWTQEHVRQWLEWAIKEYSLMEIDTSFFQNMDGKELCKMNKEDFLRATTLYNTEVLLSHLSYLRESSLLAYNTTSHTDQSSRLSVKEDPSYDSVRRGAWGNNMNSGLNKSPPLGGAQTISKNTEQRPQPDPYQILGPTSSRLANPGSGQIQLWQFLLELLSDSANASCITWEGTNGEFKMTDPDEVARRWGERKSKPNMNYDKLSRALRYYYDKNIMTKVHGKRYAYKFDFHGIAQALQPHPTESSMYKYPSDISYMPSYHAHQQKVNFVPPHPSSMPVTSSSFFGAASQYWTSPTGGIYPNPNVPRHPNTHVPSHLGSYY
Summary of the method: (§1)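 Beads coated with glutathione captured GST-fused human transcription factors that had been expressed in yeast, and the factors were then given DNA barcodes and pooled with a tag-only sample. The pools were incubated with 200 nmole of a random double-stranded 16-mer DNA library in Tris/NaCl/DTT/glycerol buffer for 30 min at room temperature, washed, crosslinked with 0.1% formaldehyde and proximity-ligated with BsaI/T4 ligase at 37 °C for 1 h. PCR amplification and Illumina NextSeq500 sequencing came last. Binding signal is each hexamer's read frequency for a factor divided by its frequency for the tag-only sample.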

[2] = biological target: T2, ELK1 (Homo sapiens, UniProt P19419 1-428)
T2 sequence: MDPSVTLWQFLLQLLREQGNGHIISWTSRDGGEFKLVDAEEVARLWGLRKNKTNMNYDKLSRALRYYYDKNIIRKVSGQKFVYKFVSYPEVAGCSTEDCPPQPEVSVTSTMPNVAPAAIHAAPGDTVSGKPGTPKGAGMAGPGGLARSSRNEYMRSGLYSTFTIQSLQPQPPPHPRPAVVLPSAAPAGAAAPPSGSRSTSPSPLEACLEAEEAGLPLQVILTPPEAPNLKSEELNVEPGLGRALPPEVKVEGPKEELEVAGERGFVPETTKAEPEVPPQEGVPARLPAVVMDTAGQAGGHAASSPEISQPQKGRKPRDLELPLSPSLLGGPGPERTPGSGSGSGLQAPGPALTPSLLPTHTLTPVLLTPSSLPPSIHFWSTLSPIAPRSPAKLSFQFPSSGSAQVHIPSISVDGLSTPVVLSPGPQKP
Summary of the method: as §1

[3] = biological target: T3, GABPA (Homo sapiens, UniProt Q06546 1-454)
T3 sequence: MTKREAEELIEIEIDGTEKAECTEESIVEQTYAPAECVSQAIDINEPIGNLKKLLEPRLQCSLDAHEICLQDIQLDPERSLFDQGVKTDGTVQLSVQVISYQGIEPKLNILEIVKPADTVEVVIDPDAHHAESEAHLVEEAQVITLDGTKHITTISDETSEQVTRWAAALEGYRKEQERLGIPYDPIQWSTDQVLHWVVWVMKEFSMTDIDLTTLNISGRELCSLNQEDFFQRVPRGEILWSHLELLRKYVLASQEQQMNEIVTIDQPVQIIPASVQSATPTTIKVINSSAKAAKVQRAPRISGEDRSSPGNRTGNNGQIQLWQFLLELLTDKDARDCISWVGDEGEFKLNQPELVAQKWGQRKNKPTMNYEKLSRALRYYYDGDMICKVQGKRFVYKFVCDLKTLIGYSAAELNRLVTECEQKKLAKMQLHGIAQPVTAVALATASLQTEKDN
Summary of the method: as §1

[4] = biological target: T4, ERG (Homo sapiens, UniProt P11308 1-479)
T4 sequence: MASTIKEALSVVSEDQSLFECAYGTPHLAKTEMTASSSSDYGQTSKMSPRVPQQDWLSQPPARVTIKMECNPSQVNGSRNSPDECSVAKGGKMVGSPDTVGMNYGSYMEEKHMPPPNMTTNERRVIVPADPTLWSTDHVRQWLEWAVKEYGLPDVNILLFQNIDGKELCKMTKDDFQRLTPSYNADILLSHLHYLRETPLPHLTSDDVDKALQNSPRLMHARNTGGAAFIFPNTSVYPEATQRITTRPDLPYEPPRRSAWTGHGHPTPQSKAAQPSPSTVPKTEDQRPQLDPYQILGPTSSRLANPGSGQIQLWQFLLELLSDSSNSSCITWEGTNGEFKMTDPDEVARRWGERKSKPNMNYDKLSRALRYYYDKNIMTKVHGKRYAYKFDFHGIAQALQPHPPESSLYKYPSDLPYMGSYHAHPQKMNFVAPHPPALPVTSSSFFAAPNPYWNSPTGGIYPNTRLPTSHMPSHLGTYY
Summary of the method: as §1

[5] = biological target: ELF1 (Homo sapiens, UniProt P32519 1-619)
Chain of ELF1 (P32519 whole entry): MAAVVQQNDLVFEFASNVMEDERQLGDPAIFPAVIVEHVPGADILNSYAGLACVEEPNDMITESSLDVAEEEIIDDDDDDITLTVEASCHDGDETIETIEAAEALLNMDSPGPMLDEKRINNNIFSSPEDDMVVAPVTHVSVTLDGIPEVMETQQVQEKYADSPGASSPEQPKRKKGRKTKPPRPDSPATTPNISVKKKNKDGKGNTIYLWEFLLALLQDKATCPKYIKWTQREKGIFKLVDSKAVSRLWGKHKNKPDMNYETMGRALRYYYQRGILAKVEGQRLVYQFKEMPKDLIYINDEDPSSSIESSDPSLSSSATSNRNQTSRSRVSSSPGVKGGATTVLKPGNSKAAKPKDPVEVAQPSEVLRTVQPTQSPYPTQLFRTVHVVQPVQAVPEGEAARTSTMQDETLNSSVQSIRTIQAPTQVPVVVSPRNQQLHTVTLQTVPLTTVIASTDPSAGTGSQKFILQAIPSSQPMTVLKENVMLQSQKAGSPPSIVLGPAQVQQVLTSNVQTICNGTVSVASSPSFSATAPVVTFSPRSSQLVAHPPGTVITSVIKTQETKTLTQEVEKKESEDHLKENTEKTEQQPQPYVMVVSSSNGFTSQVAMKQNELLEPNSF
Summary of the method: as §1

[6] = biological target: T5, EHF (Homo sapiens, UniProt Q9NZC4 1-300)
T5 sequence: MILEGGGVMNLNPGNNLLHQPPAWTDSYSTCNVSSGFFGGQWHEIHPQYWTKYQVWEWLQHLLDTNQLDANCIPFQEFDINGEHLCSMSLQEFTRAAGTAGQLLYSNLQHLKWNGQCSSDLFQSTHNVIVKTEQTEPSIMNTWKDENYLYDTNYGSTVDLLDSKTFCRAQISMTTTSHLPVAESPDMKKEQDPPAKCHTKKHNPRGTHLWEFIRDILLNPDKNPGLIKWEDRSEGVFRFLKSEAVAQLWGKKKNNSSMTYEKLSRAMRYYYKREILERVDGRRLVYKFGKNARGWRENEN
Summary of the method: as §1

[7] = biological target: SPI1 (Homo sapiens, UniProt P17947 1-270)
Summary of the method: as §1

[8] = biological target: SPIB (Homo sapiens, UniProt Q01892 1-262)
Chain of SPIB (Q01892 whole entry): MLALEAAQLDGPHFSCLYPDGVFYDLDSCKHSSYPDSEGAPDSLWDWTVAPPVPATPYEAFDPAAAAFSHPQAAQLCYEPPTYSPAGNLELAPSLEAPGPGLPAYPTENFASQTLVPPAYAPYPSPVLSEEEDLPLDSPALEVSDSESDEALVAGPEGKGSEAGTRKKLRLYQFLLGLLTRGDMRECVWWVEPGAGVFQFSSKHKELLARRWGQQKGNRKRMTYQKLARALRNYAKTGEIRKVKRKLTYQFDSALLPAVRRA
Summary of the method: as §1

[9] = biological target: T6, ELK3 (Homo sapiens, UniProt P41970 1-407)
T6 sequence: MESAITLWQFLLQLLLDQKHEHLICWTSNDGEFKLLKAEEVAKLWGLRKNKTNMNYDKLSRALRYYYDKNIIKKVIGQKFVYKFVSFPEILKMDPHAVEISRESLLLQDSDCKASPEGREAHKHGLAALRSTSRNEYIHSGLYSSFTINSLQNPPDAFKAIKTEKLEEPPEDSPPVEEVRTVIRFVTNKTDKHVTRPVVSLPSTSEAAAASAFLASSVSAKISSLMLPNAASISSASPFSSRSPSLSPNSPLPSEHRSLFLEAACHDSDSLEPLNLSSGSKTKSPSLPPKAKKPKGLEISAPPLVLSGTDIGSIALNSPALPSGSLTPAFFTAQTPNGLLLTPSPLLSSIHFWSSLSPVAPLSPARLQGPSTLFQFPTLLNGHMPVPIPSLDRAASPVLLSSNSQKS
Summary of the method: as §1

[10] = biological target: T7, FEV (Homo sapiens, UniProt Q99581 1-238)
T7 sequence: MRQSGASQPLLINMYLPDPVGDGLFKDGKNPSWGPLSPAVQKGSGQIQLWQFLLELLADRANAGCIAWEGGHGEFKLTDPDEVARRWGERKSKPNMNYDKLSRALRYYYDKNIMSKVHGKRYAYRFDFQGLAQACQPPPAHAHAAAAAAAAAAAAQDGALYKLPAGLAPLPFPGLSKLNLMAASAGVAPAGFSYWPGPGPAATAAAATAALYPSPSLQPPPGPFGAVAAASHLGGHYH
Summary of the method: as §1

[11] = biological target: ETV5 (Homo sapiens, UniProt P41161 1-510)
Chain of ETV5 (P41161 whole entry): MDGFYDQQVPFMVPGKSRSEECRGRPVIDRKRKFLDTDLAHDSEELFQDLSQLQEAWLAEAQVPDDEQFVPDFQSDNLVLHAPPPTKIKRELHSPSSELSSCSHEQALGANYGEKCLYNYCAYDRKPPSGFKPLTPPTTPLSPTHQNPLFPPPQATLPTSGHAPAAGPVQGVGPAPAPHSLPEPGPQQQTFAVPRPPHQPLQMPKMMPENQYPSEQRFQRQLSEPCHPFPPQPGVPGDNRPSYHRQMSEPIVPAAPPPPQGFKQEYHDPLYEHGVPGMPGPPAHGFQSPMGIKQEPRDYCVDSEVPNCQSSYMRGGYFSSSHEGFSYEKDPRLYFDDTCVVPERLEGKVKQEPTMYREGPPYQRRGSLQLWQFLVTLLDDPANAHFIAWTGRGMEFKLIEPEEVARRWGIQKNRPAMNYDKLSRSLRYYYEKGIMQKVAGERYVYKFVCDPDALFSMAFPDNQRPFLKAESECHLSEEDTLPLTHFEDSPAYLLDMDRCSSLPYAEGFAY
Summary of the method: as §1

[12] = biological target: T8, SPIC (Homo sapiens, UniProt Q8N5J4 1-248)
T8 sequence: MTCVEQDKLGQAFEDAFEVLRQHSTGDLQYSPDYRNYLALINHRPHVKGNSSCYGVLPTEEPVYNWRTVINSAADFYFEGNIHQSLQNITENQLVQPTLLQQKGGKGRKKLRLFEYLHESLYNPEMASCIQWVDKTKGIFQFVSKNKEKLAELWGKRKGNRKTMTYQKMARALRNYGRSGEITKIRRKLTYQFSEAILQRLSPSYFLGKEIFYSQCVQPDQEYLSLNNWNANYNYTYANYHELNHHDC
Summary of the method: as §1

[13] = biological target: ELF4 (Homo sapiens, UniProt Q99607 1-663)
Chain of ELF4 (Q99607 whole entry): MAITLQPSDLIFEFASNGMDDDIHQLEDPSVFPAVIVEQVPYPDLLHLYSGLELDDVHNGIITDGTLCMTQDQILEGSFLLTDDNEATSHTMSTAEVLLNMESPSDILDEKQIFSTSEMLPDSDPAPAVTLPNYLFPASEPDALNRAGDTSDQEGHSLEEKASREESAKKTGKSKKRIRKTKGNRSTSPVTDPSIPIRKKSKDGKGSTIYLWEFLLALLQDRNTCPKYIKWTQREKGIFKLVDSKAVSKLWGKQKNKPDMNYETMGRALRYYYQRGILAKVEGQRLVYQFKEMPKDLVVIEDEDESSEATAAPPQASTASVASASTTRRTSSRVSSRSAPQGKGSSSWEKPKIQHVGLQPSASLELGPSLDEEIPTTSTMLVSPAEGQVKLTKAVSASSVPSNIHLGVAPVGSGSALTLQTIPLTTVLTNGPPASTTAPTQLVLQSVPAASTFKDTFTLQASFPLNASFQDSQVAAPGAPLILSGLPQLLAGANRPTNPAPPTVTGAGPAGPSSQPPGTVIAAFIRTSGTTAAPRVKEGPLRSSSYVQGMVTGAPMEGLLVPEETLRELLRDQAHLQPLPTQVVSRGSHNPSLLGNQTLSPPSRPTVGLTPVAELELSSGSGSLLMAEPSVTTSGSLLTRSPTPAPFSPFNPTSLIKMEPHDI
Summary of the method: as §1

[14] = biological target: T9, ELK4 (Homo sapiens, UniProt P28324-2 1-405)
T9 sequence: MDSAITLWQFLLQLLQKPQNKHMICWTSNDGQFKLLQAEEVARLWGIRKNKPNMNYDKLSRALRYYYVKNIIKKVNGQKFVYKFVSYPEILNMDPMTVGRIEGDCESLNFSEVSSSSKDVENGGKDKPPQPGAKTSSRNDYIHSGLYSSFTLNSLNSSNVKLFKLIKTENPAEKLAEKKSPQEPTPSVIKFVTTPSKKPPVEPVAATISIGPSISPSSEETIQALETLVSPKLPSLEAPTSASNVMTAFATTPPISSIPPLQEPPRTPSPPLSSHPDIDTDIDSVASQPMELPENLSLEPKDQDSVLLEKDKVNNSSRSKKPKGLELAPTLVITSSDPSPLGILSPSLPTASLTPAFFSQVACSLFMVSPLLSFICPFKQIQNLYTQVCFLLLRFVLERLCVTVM
Summary of the method: as §1

[15] = biological target: T10, ETV2 (Homo sapiens, UniProt O00321 1-342)
T10 sequence: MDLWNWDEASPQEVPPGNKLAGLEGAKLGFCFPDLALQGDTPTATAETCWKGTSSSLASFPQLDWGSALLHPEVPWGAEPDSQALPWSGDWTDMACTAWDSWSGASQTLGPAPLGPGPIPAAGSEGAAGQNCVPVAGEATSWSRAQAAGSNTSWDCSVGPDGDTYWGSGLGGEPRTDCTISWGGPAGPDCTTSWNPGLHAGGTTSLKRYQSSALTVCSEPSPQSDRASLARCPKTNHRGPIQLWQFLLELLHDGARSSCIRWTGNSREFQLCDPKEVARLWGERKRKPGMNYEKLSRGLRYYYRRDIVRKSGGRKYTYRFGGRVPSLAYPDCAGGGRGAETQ
Summary of the method: as §1

[16] = biological target: T11, ELF3 (Homo sapiens, UniProt P78545 1-371)
T11 sequence: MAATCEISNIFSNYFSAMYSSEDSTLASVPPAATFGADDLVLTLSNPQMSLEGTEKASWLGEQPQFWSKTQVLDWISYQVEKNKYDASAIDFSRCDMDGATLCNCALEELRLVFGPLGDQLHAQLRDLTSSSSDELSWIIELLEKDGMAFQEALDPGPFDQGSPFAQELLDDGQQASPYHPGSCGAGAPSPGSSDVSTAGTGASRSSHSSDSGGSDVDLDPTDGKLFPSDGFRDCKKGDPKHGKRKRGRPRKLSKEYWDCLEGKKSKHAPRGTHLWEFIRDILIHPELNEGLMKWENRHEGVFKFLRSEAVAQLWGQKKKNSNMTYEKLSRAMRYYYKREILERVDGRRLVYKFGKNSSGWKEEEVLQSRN
Summary of the method: as §1

[17] = biological target: ETV1 (Homo sapiens, UniProt P50549 1-477)
Chain of ETV1 (P50549 whole entry): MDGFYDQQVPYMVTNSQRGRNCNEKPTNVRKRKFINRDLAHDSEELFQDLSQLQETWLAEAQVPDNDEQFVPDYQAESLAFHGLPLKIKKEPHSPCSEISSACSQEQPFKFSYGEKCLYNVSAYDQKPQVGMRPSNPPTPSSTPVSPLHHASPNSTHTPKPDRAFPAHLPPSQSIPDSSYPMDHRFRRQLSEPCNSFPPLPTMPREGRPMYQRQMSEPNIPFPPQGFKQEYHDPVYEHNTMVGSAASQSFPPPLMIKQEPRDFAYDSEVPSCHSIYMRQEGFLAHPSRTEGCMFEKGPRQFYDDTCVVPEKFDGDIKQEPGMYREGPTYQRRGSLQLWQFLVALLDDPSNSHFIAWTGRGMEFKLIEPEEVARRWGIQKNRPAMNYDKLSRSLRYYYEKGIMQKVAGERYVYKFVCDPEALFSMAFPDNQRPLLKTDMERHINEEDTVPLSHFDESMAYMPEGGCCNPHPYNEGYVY
Summary of the method: as §1

**Q.** With CAAACC as the sequence, how does the binding signal [1] read?
**A.** 1.16 fold enrichment (6-mer frequency, TF over GST control)

**Q.** What about the binding signal [2] of the same sequence?
**A.** 1.15 fold enrichment (6-mer frequency, TF over GST control)

**Q.** What about the binding signal [3] of the same sequence?
**A.** 1.11 fold enrichment (6-mer frequency, TF over GST control)

**Q.** What about the binding signal [4] of the same sequence?
**A.** 1.16 fold enrichment (6-mer frequency, TF over GST control)

**Q.** What about the binding signal [5] of the same sequence?
**A.** 1.13 fold enrichment (6-mer frequency, TF over GST control)

**Q.** And the binding signal [6]?
**A.** 1.05 fold enrichment (6-mer frequency, TF over GST control)

**Q.** What about the binding signal [7] of the same sequence?
**A.** 1.15 fold enrichment (6-mer frequency, TF over GST control)

**Q.** What about the binding signal [8] of the same sequence?
**A.** 1.06 fold enrichment (6-mer frequency, TF over GST control)

**Q.** And the binding signal [9]?
**A.** 1.15 fold enrichment (6-mer frequency, TF over GST control)

**Q.** What about the binding signal [10] of the same sequence?
**A.** 1.18 fold enrichment (6-mer frequency, TF over GST control)

**Q.** And the binding signal [11]?
**A.** 1.05 fold enrichment (6-mer frequency, TF over GST control)

**Q.** And the binding signal [12]?
**A.** 1.06 fold enrichment (6-mer frequency, TF over GST control)

**Q.** What about the binding signal [13] of the same sequence?
**A.** 1.2 fold enrichment (6-mer frequency, TF over GST control)

**Q.** And the binding signal [14]?
**A.** 1.05 fold enrichment (6-mer frequency, TF over GST control)

**Q.** And the binding signal [15]?
**A.** 1.12 fold enrichment (6-mer frequency, TF over GST control)

**Q.** What about the binding signal [16] of the same sequence?
**A.** 1.15 fold enrichment (6-mer frequency, TF over GST control)

**Q.** What about the binding signal [17] of the same sequence?
**A.** 1.18 fold enrichment (6-mer frequency, TF over GST control)
